Most compounds without a hit are left out; they make up all but 1.4% or so of the library.
Mtb MenB inh = blocks the Mycobacterium tuberculosis MenB enzyme; MenB enzyme assay, absorbance read-out; inhibition, % (no concentration beside the values); hit rate 0.43% among 100,000; AID 540299; in the data active means inhibition above about 21%, passing the limit was not always enough
Mtb MbtI inh = MbtI salicylate synthase inhibition | purified MbtI enzyme, fluorescence intensity read-out | hit rate 0.89% among 100,000 | inhibition, % (concentration not given with the values) | AID 493033; in the data active means inhibition mostly above about 56%, no sharp cut-off; inactive means mostly below about 77%
Polio RdRp inh = poliovirus RNA polymerase inhibition; poliovirus polymerase elongation, fluorescence polarization; stronger effect = lower value; % elongation, % (compound at 16.7 µg/mL); hit rate 0.66% among 150,000; AID 588519; in the data active means % elongation below about 90%
Target sequence (P03300 1749-2209 limits assumed): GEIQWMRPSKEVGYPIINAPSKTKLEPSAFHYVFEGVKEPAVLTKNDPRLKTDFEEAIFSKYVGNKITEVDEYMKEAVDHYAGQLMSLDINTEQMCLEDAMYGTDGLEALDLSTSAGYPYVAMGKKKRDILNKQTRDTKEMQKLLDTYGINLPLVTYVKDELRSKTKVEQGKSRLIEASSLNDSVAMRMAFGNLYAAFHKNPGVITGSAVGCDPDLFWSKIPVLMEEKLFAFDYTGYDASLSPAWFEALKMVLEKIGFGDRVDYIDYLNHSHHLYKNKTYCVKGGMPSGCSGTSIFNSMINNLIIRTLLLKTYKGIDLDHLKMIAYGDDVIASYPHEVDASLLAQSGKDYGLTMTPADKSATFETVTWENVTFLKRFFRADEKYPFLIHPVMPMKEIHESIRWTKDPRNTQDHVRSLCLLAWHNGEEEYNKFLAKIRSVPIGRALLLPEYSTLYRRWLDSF
Active calls of the source: *.

Screening Cc1c(C)c(NC(=O)/C=C/C(=O)O)c(C)c(C)c1NC(=O)/C=C/C(=O)O returned Mtb MenB inh 10, Mtb MbtI inh 60* and Polio RdRp inh 103.
`CNC(=O)N(O)c1ccccc1` gave Mtb MenB inh 13, Mtb MbtI inh -12 and Polio RdRp inh 102.
`Cc1ccc(S(=O)(=O)N(C)c2c(C)ccc(S(=O)(=O)n3nc(C)cc3C)c2C)cc1` gave Mtb MenB inh 39*, Mtb MbtI inh -4 and Polio RdRp inh 101.
O=C(O)CCc1nc2c3c4c(sc3ncn2n1)CCCC4 was read as Mtb MenB inh -2, Mtb MbtI inh 1 and Polio RdRp inh 99.
For CCNc1nc(NCC)nc(NCCO)n1 the results were Mtb MenB inh 32*, Mtb MbtI inh -14 and Polio RdRp inh 99.
Screening CCCc1cc(=O)[nH]c(=S)[nH]1 returned Mtb MenB inh -4, Mtb MbtI inh 31 and Polio RdRp inh 104.
`CS(=O)(=O)N1CCCC(C(=O)N2CCN(c3ccc(F)cc3)CC2)C1` (configuration not stated) gave Mtb MenB inh -11, Mtb MbtI inh -33 and Polio RdRp inh 102.
`CCc1c(C)sc(NC(=O)c2cc(-c3cccc(Cl)c3)on2)c1C#N` gave Polio RdRp inh 89.
`OCCOCCNc1ncnc2sc(-c3ccccc3)cc12` gave Mtb MenB inh -4, Mtb MbtI inh inactive and Polio RdRp inh 99.
Screening Nc1ncc(N=Nc2cc(C(=O)O)cc(C(=O)O)c2)s1 returned Mtb MenB inh -273, Mtb MbtI inh 19 and Polio RdRp inh 82*.
For O=C(CSC1=NCCS1)Nc1cc(Cl)ccc1N1CCOCC1 the results were Mtb MenB inh -18, Mtb MbtI inh -22 and Polio RdRp inh 99.
Screening Cc1cc(C)n(C(=O)c2ccoc2C)n1 returned Mtb MenB inh 36*, Mtb MbtI inh -1 and Polio RdRp inh 100.
For Cc1nc(SCC(=O)O)oc1C the results were Mtb MenB inh 11, Mtb MbtI inh -8 and Polio RdRp inh 102.
COc1ccccc1NC(=O)C1CC1(c1ccc(C)cc1)c1ccc(C)cc1 (configuration not stated) was read as Mtb MenB inh -27 and Polio RdRp inh 97.
For Cc1onc(-c2ccccc2Cl)c1-c1nc2ccc(I)cc2c(=O)o1 the results were Mtb MenB inh -10, Mtb MbtI inh -1 and Polio RdRp inh 105.
For CCN1CCCC1CN(Cc1cc2cc(OC)ccc2[nH]c1=O)C(=O)Nc1ccccc1 (configuration not stated) the results were Mtb MenB inh 19, Mtb MbtI inh 89 and Polio RdRp inh 102.
COc1cccc(Oc2ccc(C(F)(F)F)cc2NC(=O)CSCC(=O)Nc2cc(C)on2)c1 was read as Mtb MenB inh -20, Mtb MbtI inh -5 and Polio RdRp inh 103.
O=C1C=CC(=O)N1c1cccc2ccccc12 was read as Mtb MbtI inh 89* and Polio RdRp inh 101.
Cc1cc(C)nc(N(C#N)C(=S)N(C)C)n1 was read as Mtb MenB inh -5, Mtb MbtI inh 102* and Polio RdRp inh 102.
Screening O=C(CC(NCc1cccnc1)C(=O)O)Nc1ccc(F)cc1 (configuration not stated) returned Polio RdRp inh 106.
`CCOC(=O)/C(C#N)=C\N1CCOCC1` gave Mtb MenB inh -1, Mtb MbtI inh 11 and Polio RdRp inh 102.
`Nc1cccc(-c2cc(C(=O)O)c3cc(Br)ccc3n2)c1` gave Mtb MenB inh 8, Mtb MbtI inh -3 and Polio RdRp inh 100.
Screening O=C1C=CC(=O)N1CCc1ccc(Cl)cc1 returned Mtb MenB inh -7, Mtb MbtI inh 100* and Polio RdRp inh 101.
For CCc1ccc(S(=O)(=O)N2CCSC2c2ccccc2)cc1 (configuration not stated) the results were Mtb MenB inh -38, Mtb MbtI inh 6 and Polio RdRp inh 105.
CC(=O)Oc1ccc(OC(C)=O)c(C2=C3C(=O)N(CCc4c[nH]c5ccccc45)CC(=O)N3CCC2)c1 was read as Mtb MenB inh 12, Mtb MbtI inh 100* and Polio RdRp inh 104.
`Cc1cc(Cl)ccc1NS(=O)(=O)c1cc2[nH]c(=O)c(=O)[nH]c2cc1C` gave Polio RdRp inh 103.
O=C(O)C(CO)c1ccccc1 (configuration not stated) was read as Mtb MenB inh 26*, Mtb MbtI inh 0 and Polio RdRp inh 98.
For Cc1cc2nc(-c3ccc(N=Cc4cccc(C)c4O)cc3)oc2cc1C the results were Mtb MenB inh -8, Mtb MbtI inh 8 and Polio RdRp inh 101.
`NC(=S)N(c1ccccc1)c1ccccc1` gave Mtb MenB inh 32*, Mtb MbtI inh 5 and Polio RdRp inh 101.
For CCC(C)c1ccc(NC(=O)CSc2nc(N)cc(=O)[nH]2)cc1 (configuration not stated) the results were Mtb MenB inh -5, Mtb MbtI inh 12 and Polio RdRp inh 95.
Screening O=C1CSc2nnc(-c3ccccc3)n21 returned Mtb MenB inh 9, Mtb MbtI inh 0 and Polio RdRp inh 54*.
For O=C(O)c1ccc2ccccc2c1O the results were Mtb MenB inh -22, Mtb MbtI inh 141 and Polio RdRp inh 100.

Screening data as filed in PubChem BioAssay.
